We go through five molecules from PubChem BioAssay.

Assay [1] is described as follows: small molecules captured by biotinylated probe aFSTL3 – biochemical, small-molecule microarray, fluorescence 635/667, stem cell growth factor project, primary screen (AID 1064).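 Further: measures binding of the biotinylated anti-FSTL3 antibody to printed compounds.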 The conditions noted are these: higher = more signal.
Assay [2] in a line: binders from COS7 lysate, DM2A8 probe, primary screen, torsin A project, cell lysate, small-molecule microarray, fluorescence 635/667 (AID 1065). The note with it: higher = more signal, COS7 lysate expressing mutant human TOR1A.
A short description of assay [3]: small molecules captured by biotinylated probe aFGF2 – biochemical, small-molecule microarray, fluorescence 635/667, stem cell growth factor project, primary screen (AID 1067).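 Further: measures binding of biotinylated aFGF2 protein to printed compounds on slides; z-score merges feature fluorescence and signal-to-noise across triplicate slides.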 The note with it: higher = more signal.
Assay [4] can be described thus: small molecules captured by biotinylated probe aFGF10 – biochemical, small-molecule microarray, fluorescence 635/667, stem cell growth factor project, primary screen (AID 1071).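 Further: score merges 667 nm spot intensity and signal to noise from triplicate slides.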 The conditions noted are these: higher = more signal.
Assay [5] deals with Neurogenic locus notch homolog protein 2 (Homo sapiens) (UniProt Q04721). In words: small molecules binding Notch2 protein – biochemical, small-molecule microarray, 635 nm fluorescence, stem cell growth factors, primary screen (AID 1073). The conditions noted are these: higher = more signal.
Assay [6] concerns the target Pro-neuregulin-1, membrane-bound isoform (Homo sapiens) (UniProt Q02297). In words: small molecules binding neuregulin-1 protein – biochemical, small-molecule microarray, fluorescence 635/667, psychiatric disease protein project, primary screen (AID 1075).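 Further: score combines 667 nm spot fluorescence with signal to noise.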 The note with it: NRG1 binding, 635 nm fluorescence, higher = more signal.
The test system of assay [7] is Neuregulin-1 EGF-like domain. The assay can be described thus: small molecules binding NRG1 EGF domain – biochemical, small-molecule microarray, 635 nm fluorescence, primary screen (AID 1081).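 Further: binding of the protein to compounds printed on small-molecule microarray slides.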 The note with it: higher = more signal.
The nature of assay [8]: FRG1 expression reporter modulators in myotubes – cell-based, C2C12 myotubes, firefly/Renilla luciferase, luminescence, FRG1 inhibition for FSHD, primary screen (AID 1084). The note with it: FRG1 promoter luciferase, higher = more signal, called active from +8 up or from −8 down.
Assay [9] can be described thus: small molecules captured by biotinylated probe aFST – biochemical, small-molecule microarray, fluorescence 635/667, stem cell growth factor project, primary screen (AID 1086).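 Further: score merges 667 nm fluorescence with signal-to-noise of each printed compound spot.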 The conditions noted are these: higher = more signal.
The nature of assay [10]: binders of probe aHhip on microarray, primary screen, stem cell growth factor project, biochemical, small-molecule microarray, fluorescence 635/667 (AID 1087).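 Further: score merges spot fluorescence at 667nm with spot signal to noise ratio.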 The conditions noted are these: higher = more signal.
For assay [11], the system named is PRMT1 (protein arginine N-methyltransferase 1). In words: small molecules binding arginine methyltransferase PRMT1 – biochemical, small-molecule microarray, 635 nm fluorescence, primary screen (AID 1088).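 Further: binding of Prmt1 protein to compounds spotted on small-molecule microarray slides.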 The conditions noted are these: higher = more signal.
Assay [12] in a line: growth effects on S. cerevisiae YJM789 – YJM789 clinical isolate, OD600, 24 h, basal, primary screen (AID 1089).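 Further: growth of clinical yeast isolate S. cerevisiae YJM 789 seeded 1000 cells per well; test concentration not given here.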 The conditions noted are these: higher = more signal, called active from +8 up or from −8 down.
Assay [13] can be described thus: S. pombe growth modifiers, basal conditions – strain 972, OD600, 24 h, no modulator, primary screen (AID 1090).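 Further: basal condition with compound alone and no growth modifier present; test concentration not given here.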 The note with it: S. pombe 972 growth, higher = more signal, called active from +8 up or from −8 down.
Assay [14] in a line: budding yeast growth modifiers under rapamycin – strain BY4716, OD600, 96 h, primary screen (AID 1091). Further: test concentration not given here. The conditions noted are these: S. cerevisiae BY4716 + rapamycin, higher = more signal, called active from +8 up or from −8 down.
Assay [15] concerns the target Torsin-1A-interacting protein 2 (Homo sapiens) (UniProt Q8NFQ8). The assay can be described thus: small molecules binding lysate-expressed LULL1 – cell lysate, human LULL1 lysate, 635/667 nm fluorescence, primary screen (AID 1092).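 Further: probe is lysate of COS7 cells overexpressing human LULL1; score merges per-feature 667 nm fluorescence with signal-to-noise.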 The note with it: small-molecule microarray, hLULL1 lysate binding, 635 nm fluorescence; higher = more signal.
Assay [16] is described as follows: optical density change of DRC41 E. coli – strain DRC41, OD650, 24 h, E. coli filamentation project, primary screen (AID 1093).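 Further: MC1000 strain lacking acrAB efflux and sulA so SOS filamentation is blocked; test concentration not given here.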 The conditions noted are these: E. coli DRC41 growth, higher = more signal, called active from +8 up or from −8 down.
The nature of assay [17]: probe aLefty2 binding to arrayed compounds – biochemical, biotinylated probe, 635/667 nm fluorescence, primary screen (AID 1094).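 Further: score merges spot fluorescence near 667 nm with spot signal-to-noise ratio.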 The note with it: small-molecule microarray, higher = more signal.
Assay [18] concerns Noggin (protein binding on small-molecule microarray). In words: small molecules binding Noggin protein – biochemical, 635/667 nm fluorescence, primary screen (AID 1095).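 Further: score merges 667 nm feature fluorescence with signal to noise over triplicate slides.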 The note with it: 635 nm fluorescence, higher = more signal.
Assay [19] deals with Neurogenic locus notch homolog protein 3 (Homo sapiens) (UniProt Q9UM47). In words: small molecules binding NOTCH3 protein – biochemical, 635/667 nm fluorescence, primary screen (AID 1096). The note with it: small-molecule microarray, 635 nm fluorescence, higher = more signal.
Neurogenic locus notch homolog protein 3 (Homo sapiens), sequence (Q9UM47 whole entry, looked up): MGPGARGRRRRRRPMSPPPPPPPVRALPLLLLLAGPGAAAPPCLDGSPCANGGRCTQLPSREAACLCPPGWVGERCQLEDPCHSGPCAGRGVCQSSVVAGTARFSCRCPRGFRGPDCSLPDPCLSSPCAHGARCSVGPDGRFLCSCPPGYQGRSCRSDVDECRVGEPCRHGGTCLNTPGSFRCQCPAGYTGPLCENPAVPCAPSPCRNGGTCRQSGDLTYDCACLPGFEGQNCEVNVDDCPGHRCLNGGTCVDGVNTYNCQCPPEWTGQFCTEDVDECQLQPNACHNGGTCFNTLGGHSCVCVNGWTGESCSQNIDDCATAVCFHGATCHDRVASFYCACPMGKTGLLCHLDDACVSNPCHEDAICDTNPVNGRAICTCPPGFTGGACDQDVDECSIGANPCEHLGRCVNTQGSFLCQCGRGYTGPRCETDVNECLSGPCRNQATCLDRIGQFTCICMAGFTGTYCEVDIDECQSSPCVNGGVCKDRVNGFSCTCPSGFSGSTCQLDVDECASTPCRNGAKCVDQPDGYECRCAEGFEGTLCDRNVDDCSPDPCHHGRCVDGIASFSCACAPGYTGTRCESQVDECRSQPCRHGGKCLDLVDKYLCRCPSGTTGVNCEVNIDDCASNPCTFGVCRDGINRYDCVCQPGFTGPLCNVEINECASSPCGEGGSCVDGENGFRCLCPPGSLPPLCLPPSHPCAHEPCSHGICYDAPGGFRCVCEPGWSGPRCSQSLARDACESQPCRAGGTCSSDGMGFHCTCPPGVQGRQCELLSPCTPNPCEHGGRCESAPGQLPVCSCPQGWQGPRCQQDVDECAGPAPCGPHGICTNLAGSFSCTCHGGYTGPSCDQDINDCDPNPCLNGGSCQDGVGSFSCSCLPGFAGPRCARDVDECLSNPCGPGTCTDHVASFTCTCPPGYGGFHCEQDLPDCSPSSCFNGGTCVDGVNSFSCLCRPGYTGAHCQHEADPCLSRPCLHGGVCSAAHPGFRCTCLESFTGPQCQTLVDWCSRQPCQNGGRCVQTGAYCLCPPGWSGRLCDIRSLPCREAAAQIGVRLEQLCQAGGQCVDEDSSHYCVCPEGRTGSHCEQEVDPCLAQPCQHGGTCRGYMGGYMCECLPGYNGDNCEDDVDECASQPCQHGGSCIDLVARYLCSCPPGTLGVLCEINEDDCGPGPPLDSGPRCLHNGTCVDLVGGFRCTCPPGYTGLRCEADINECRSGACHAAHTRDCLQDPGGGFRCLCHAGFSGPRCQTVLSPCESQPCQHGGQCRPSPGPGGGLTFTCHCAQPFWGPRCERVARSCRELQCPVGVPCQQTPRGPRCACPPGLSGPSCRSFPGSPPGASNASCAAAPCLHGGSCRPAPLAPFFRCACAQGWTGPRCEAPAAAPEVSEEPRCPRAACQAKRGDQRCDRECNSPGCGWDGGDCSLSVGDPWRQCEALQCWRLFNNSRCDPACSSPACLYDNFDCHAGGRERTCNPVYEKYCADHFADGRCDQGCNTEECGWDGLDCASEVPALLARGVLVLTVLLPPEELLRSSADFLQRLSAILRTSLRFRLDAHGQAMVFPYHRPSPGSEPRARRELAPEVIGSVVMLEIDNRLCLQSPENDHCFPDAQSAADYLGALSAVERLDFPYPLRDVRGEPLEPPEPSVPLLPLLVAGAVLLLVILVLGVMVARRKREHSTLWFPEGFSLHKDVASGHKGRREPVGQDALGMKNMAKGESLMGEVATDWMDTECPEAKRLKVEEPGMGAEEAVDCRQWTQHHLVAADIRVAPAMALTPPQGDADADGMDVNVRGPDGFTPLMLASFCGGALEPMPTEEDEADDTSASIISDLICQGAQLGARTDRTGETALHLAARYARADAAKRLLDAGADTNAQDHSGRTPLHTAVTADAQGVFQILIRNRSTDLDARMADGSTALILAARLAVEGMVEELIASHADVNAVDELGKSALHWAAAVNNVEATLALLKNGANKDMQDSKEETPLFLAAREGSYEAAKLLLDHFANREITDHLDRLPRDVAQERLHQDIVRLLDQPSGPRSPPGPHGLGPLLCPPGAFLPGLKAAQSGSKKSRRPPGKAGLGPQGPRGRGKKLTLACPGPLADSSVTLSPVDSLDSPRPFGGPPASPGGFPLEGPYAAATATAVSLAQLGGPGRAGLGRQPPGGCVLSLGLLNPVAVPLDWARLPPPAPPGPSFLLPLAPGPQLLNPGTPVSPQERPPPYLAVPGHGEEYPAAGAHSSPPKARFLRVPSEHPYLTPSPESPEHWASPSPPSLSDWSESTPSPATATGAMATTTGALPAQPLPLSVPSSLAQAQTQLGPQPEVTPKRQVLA
Assay [20] can be described thus: probe aEGFR binding to arrayed compounds – biochemical, biotinylated probe, 635/667 nm fluorescence, primary screen (AID 1097).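 Further: probe is a biotinylated anti-EGFR antibody binding compounds printed on slides; score combines fluorescence near 667 nm and signal to noise of each spot.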 The conditions noted are these: small-molecule microarray, higher = more signal.

The source made the active and inactive calls.

Torsin-1A-interacting protein 2 (Homo sapiens), sequence (Q8NFQ8 whole entry, looked up): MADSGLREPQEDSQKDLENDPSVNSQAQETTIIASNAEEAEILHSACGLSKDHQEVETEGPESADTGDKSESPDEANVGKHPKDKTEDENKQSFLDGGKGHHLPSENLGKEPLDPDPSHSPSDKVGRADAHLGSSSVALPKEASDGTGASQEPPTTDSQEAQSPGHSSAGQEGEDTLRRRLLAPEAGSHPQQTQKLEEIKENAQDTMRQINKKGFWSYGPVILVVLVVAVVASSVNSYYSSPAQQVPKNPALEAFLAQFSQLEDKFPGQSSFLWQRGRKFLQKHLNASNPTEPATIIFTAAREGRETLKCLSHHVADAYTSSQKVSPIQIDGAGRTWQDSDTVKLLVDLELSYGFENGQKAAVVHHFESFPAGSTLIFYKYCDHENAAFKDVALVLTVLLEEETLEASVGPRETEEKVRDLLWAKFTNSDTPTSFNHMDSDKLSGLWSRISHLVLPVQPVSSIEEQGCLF
Pro-neuregulin-1, membrane-bound isoform (Homo sapiens), sequence (Q02297 whole entry, looked up, the tested form may be a part, canonical isoform): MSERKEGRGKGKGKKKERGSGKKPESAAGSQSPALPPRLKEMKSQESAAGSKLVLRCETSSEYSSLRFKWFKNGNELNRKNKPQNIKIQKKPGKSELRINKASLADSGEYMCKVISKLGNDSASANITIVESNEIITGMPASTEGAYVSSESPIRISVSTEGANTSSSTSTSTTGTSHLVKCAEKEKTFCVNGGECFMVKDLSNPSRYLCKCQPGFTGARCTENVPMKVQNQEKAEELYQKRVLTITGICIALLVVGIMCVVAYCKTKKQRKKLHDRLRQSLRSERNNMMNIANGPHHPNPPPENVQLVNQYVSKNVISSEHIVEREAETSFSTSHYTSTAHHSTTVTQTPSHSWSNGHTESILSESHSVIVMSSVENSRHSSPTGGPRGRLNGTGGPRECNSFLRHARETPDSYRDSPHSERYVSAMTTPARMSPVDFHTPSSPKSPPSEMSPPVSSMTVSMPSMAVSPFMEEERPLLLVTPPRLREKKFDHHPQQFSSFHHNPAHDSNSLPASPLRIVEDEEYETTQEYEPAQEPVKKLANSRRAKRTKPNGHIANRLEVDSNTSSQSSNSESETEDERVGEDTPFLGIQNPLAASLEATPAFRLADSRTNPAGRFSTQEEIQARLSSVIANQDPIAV

Regarding `COCCOC(=O)N1C(=O)[C@@]2(c3cc(C#CCCO)ccc31)[C@H](C(N)=O)[C@H]1C(=O)O[C@H](c3ccccc3)[C@H](c3ccccc3)N1[C@@H]2c1ccc(O)cc1`, the composite z-score in [1] is -0.025; in assay [2] it was -0.283; in assay [3], -0.0145; in [4] it was 0.413; in assay [5] it was -0.242; in [6] it was 0.298. Also, the composite z-score in assay [7] is 0.171; in assay [9], -0.0464; in assay [10] it was -0.202; in [11], -0.101; in assay [15] it was 0.877; in assay [17] it was -0.159. Also, the composite z-score in [18] is -0.248; in assay [19] it was -0.589; in assay [20] it was -0.202. In addition, the z-score was 0.663 (inactive) in assay [8]; 0.0223 (inactive) in assay [12]; -0.0181 (inactive) in assay [13]; -0.535 (inactive) in [14]; -0.844 (inactive) in assay [16].

Consider `CC(=O)NCCCC[C@@H]1NC(=O)[C@H]2C[C@@H](C(=O)NCCCCCCNC(=O)CS)[C@@H](c3ccc(O)cc3)N2C1=O`, for which the composite z-score in [1] is 0.993; in [2], 1.42; in assay [3], -0.0049; in assay [4], 0.545; in [5] it was -0.721; in assay [6], 0.824. The composite z-score was 1.47 in assay [7]; -0.555 in assay [9]; -0.108 in [10]; 1.15 in [11]; 3.13 in assay [15]; 0.0283 in assay [17]. In addition, the composite z-score is -0.773 in assay [18], -0.372 in assay [19] and -0.258 in [20]. Also, the z-score was 0.659 (inactive) in [8]; 1.2 (inactive) in [12]; 0.686 (inactive) in assay [13]; 0.983 (inactive) in assay [14]; 0.189 (inactive) in [16].

Regarding `COC(=O)[C@H](Cc1ccccc1)N[C@@H](/C=C/C1CC1)[C@H](O)Cc1ccccc1`, the composite z-score in [1] is 0.115; in assay [2] it was -0.355; in [3] it was 0.0748; in assay [4] it was 0.699; in assay [5], -1.08; in [6], -0.292. The composite z-score in assay [7] is 0.583; in [9] it was -0.575; in assay [10] it was -0.409; in [11], 0.136; in assay [15], 0.521; in assay [17] it was -0.127. For the same molecule, the composite z-score in [18] is -0.327; in assay [19], -0.505; in assay [20], -0.218. Also, the z-score in [8] is -2.66 (inactive); in [12] it was -0.701 (inactive); in assay [13] it was -7.84 (inactive); in assay [14], -0.581 (inactive); in assay [16], -0.296 (inactive).

On to `NC(=O)N1C(=O)C2C(C1=O)C1C=C(c3ccc(CO)cc3)C2C(c2cccs2)N1Cc1cccc(OC(F)(F)F)c1` (stereo not given), for which the composite z-score in assay [1] is 0.677; in assay [2] it was 0.639; in [3], -0.0085; in [4], 0.326; in assay [5] it was -0.596; in [6], 1.3. In addition, the composite z-score was 0.106 in assay [7]; 0.322 in assay [9]; -0.0645 in assay [10]; -0.139 in assay [11]; 1.01 in assay [15]; 0.181 in assay [17]. Also, the composite z-score was -0.312 in [18], -0.146 in [19] and 0.0089 in [20]. Further, the z-score was -0.723 (inactive) in [8]; -1.7 (inactive) in [12]; -4.45 (inactive) in [13]; 3.82 (inactive) in assay [14]; -0.528 (inactive) in assay [16].

On to `COC(=O)[C@@]1(Cc2ccc(F)cc2)[C@H]2c3cc(C(=O)N(C)C)n(Cc4cc(F)c(F)c(F)c4)c3C[C@H]2CN1C(=O)c1ccccc1`, for which the composite z-score in [1] was 0.293; in assay [2] it was -0.528; in [3], 0.261; in assay [4], 0.593; in assay [5], 1.77; in [6] it was 1.61. Moreover, the composite z-score in assay [7] was 0.971; in [9], 1.88; in assay [10], 0.142; in [11] it was -0.0972; in assay [15], 3.07; in [17] it was 0.376. In addition, the composite z-score in assay [18] was -0.592; in assay [19], 1.03; in assay [20] it was 0.487. The z-score in [8] was 0.621 (inactive); in assay [12], 0.0065 (inactive); in assay [13], 1.72 (inactive); in assay [14] it was 2.54 (inactive); in [16], -0.535 (inactive).
